# PubChem BioAssay AID651610 (Broad Institute, 2012)
# Hit rate of the full screen: of about 360,000 compounds, about 3,900 (1.1%) were called active.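 How the source made its calls: active means mean replicate inhibition score of at least 50 and every replicate individually at or above 50; inconclusive means only one of the two criteria met; inactive means mean below 50 and not all replicates reaching 50.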 The entries come from a sample that favours actives as a whole.
# Test: inhibitors of HIV-1 Env-driven cell-cell fusion, primary screen, HeLa-JRFL effector, CEM21 target cells, luciferase (AID 651610);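 further: 0% = plate neutral controls and 100% = maraviroc near 300 nM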
# Settings: stronger effect = higher value; at 16.7 µM unless noted
row,SMILES,inhibition
1,O=C1C=C(c2cc(C(F)(F)F)cc(C(F)(F)F)c2)C[C@@H](c2ccc3c(c2)OCO3)C1,14.8% [at 12.3 µM] (inactive)
2,CC(Oc1ccc(-c2ccccc2)c(F)c1)c1ccn(S(=O)(=O)c2cccc3ccccc23)n1 (stereo unspecified),58.1% [at 12.3 µM] (active)
3,C[C@H](CO)N1C[C@H](C)[C@@H](CN(C)Cc2ccncc2)Oc2ccc(NC(=O)Nc3ccccc3)cc2C1=O,4.38% (inactive)
4,COc1ccc(S(=O)(=O)Nc2cccc3c2O[C@H](CN(C)C(=O)NC(C)C)[C@H](C)CN([C@H](C)CO)C3=O)cc1,-9% (inactive)
5,COc1ccc(NC(=O)N(C)C[C@@H]2Oc3ccc(NS(=O)(=O)c4ccc(C)cc4)cc3CC(=O)N([C@@H](C)CO)C[C@H]2C)cc1,4.71% (inactive)
6,Cc1oc2c(F)c(F)c(F)c(F)c2c1S(=O)(=O)Nc1cccc(C(F)(F)F)c1,55% [at 12.3 µM] (active)
7,C[C@H](CO)N1C[C@H](C)[C@@H](CN(C)C(=O)CCC(F)(F)F)OCCCC[C@H](C)Oc2ccc(NC(=O)C3CCCCC3)cc2C1=O,-45.1% (inactive)
8,NC(c1csc(NC(=O)Nc2cccc(C(F)(F)F)c2)n1)C1CCCCC1 (stereo unspecified),61% [at 12.3 µM] (active)
9,C[C@H](CO)N1C[C@H](C)[C@H](CN(C)C(=O)Nc2ccc(C(F)(F)F)cc2)Oc2ccc(NC(=O)Nc3ccccc3)cc2C1=O,15.8% (inactive)
10,CCCCn1nc(C(=O)Nc2ccc(S(=O)(=O)Nc3ncccn3)cc2)c2ccccc2c1=O,3.69% [at 12.3 µM] (inactive)
11,O=C(C[C@H]1C[C@H]2c3cc(NC(=O)Cc4ccncc4)ccc3O[C@H]2[C@@H](CO)O1)NCc1cccc(F)c1,3.14% (inactive)
12,C[C@@H]1CN([C@@H](C)CO)C(=O)c2cc(NC(=O)Nc3cccc4ccccc34)ccc2O[C@@H]1CN(C)C(=O)Nc1cccc2ccccc12,7.37% (inactive)
13,CC(=O)c1ccc(S(=O)(=O)N2CCN(C(=O)/C=C/c3ccc4ccccc4n3)CC2)cc1,21.1% [at 12.3 µM] (inactive)
14,CS(=O)(=O)Nc1ccc2c(c1)[C@@H]1C[C@H](CC(=O)NCc3cc(F)ccc3F)O[C@@H](CO)[C@@H]1O2,18.1% (inactive)
15,CN1C(=O)c2cc(NC(=O)c3ccc4c(c3)OCO4)ccc2OC[C@@H]2O[C@H](CC(=O)O)CC[C@H]21,-18.9% (inactive)
16,CN(C(=O)CCN1C(=O)/C(=C/c2ccccc2F)SC1=S)C1CCS(=O)(=O)C1 (stereo unspecified),-6.28% [at 12.3 µM] (inactive)
17,CCOC(=O)C1=C(c2ccc(OC)cc2)C(=O)c2ccccc2C1=O,74.3% [at 12.3 µM] (active)
18,Cc1noc(C)c1S(=O)(=O)Nc1ccc2c(c1)CC(=O)N([C@@H](C)CO)C[C@H](C)[C@@H](CN(C)S(=O)(=O)c1cn(C)cn1)O2,-11.7% (inactive)
19,Cn1c(=O)c2c(nc(NCc3ccccc3)n2CC(N)=O)n(C)c1=O,-8.78% [at 12.3 µM] (inactive)
20,O=C(NCc1ccccn1)[C@@H]1[C@@H](CO)[C@@H]2Cn3c(ccc(/C=C/c4ccccc4)c3=O)[C@H]1N2CC1CC1,-8.79% (inactive)
21,COc1ccc(C2CC(c3cccs3)Nc3nnnn32)cc1 (stereo unspecified),15.5% [at 12.3 µM] (inactive)

row,SMILES,inhibition
1,CCc1ccc(CN(C)Cc2nc(Cc3ccccc3)no2)nc1,9.8% [at 12.3 µM] (inactive)
2,CN(C)C(=O)C[C@@H]1CC[C@H](NC(=O)NC2CCCC2)[C@H](CO)O1,2.96% (inactive)
3,O=C(C[C@@H]1C[C@H]2c3cc(NC(=O)Nc4ccccc4)ccc3O[C@H]2[C@@H](CO)O1)NC1CCCCC1,6.41% (inactive)
4,COc1ccc(-c2cnc3c(c2)C(=O)N([C@H](C)CO)C[C@H](C)[C@H](CN(C)S(=O)(=O)c2ccccc2)O3)cc1,11.4% (inactive)
5,C[C@@H]1CN([C@H](C)CO)C(=O)c2cc(C#CC3CCCC3)cnc2O[C@@H]1CN(C)C(=O)C1CCC1,-5.58% (inactive)
6,COCC(=O)N1C[C@@H](C)[C@H](OC)CN(C)C(=O)c2ccc(NC(=O)c3ccc(F)cc3)cc2OC[C@H]1C,19.1% (inactive)
7,COc1cc(CNC2CCCCC2)c(Br)cc1OC1CCCC1,-65.6% [at 12.3 µM] (inactive)
8,C[C@@H]1CCCCO[C@@H](CN(C)Cc2ccncc2)[C@@H](C)CN([C@@H](C)CO)C(=O)c2cc(NC(=O)Nc3ccc(F)cc3)ccc2O1,-4.96% (inactive)
9,Cc1ccc(-c2noc(CSc3nnc(-c4ccncc4)n3-c3ccc(F)cc3)n2)cc1,62.8% [at 12.3 µM] (active)
10,CCCN(C)C[C@H]1Oc2ncc(C#CC3CCCCC3)cc2C(=O)N([C@H](C)CO)C[C@@H]1C,18.3% (inactive)
11,COC(=O)[C@]12C[C@H](CC(=O)NCc3ccccc3)C(=O)N(CCC3=CCCCC3)C1=C[C@H](C(C)(C)C)O[C@@H]2C,67.5% [at 12.3 µM] (active)
12,COc1ccccc1-c1c(C#N)c(N)nc2c1CCC2,24% [at 12.3 µM] (inactive)
13,O=C(C[C@@H]1C=C[C@H](NC(=O)Nc2ccc(C(F)(F)F)cc2)[C@H](CO)O1)NCc1cccc(F)c1,9.04% (inactive)
14,COc1ccc(C#Cc2cnc3c(c2)C(=O)N([C@H](C)CO)C[C@@H](C)[C@@H](CN(C)C(=O)CN(C)C)O3)cc1,-3.11% (inactive)
15,O=C(NNC(=O)c1ccc(-c2ccccc2)cc1)Nc1ccccc1,17% [at 12.3 µM] (inactive)
16,CC1=C(C(=O)N(C(C)C)C(C)C)CC(CC(=O)NCC2CCCCC2)C(=O)N1Cc1ccccc1 (stereo unspecified),61.4% [at 12.3 µM] (active)
17,C[C@@H]1CN([C@@H](C)CO)C(=O)Cc2cc(NS(=O)(=O)c3ccc(F)cc3)ccc2O[C@@H]1CN(C)S(=O)(=O)c1cccs1,2.26% (inactive)
18,C[C@@H]1CN([C@H](C)CO)C(=O)c2ccccc2-c2ccccc2CO[C@H]1CN(C)C(=O)CCC(F)(F)F,-2.05% (inactive)
19,CN(C)c1ccnc(Nc2ccc(F)cc2)c1C#N,2.55% [at 12.3 µM] (inactive)
20,COc1ccc(NCCc2ccccn2)cc1,-6.27% [at 12.3 µM] (inactive)
